As usually defined, the Inhibition is the change of the read-out against control, counted positive when it falls.

We go through eleven molecules from ChEMBL document CHEMBL4513146, “CO-ADD screening of Karazin Kharkiv National University (Ukraine) compounds”.

Potency and affinity values are given separately.

In the experiment the test system is Escherichia coli. Particulars: Concentration 32 ug.mL-1;; ASSAY_TEST Inhibition of Bacterial Growth; detection method Absorption (OD600); MEDIA CAMHB; plate type 384well; NBS; CORNING #3640; time 18 hr.
For the molecule `CC(=O)c1cccc(NC(=O)Cn2nc3c(N4CCN(c5ccccc5C)CC4)nccn3c2=O)c1`, the Inhibition amounted to 2.22%.
The same measure for `CC(C)c1nnc2c(SCC(=O)Nc3ccccc3Br)nc3ccccc3n12`: -0.85%; for `COc1ccc(-c2noc(Cn3nc4ccc(-c5ccccc5)nn4c3=O)n2)cc1OC`: -3.1%; for `Cc1ccc(Oc2nccn3c(=O)n(CC(=O)Nc4cccc(Cl)c4)nc23)cc1`: -9.06%.
For `CCOc1ccc(C(=O)CSc2nnc3c(=O)n(-c4ccc(Br)cc4)ccn23)cc1` the value was -1.32%; for `CCCCn1c(=O)c2sccc2n2c(SCc3cccc(C(F)(F)F)c3)nnc12`, -8.66%; for `COc1ccc(CCn2c(=O)c3sccc3n3c(=O)n(CC(=O)c4ccccc4)nc23)cc1OC`, 3.29%.
As to `COc1ccc(C)cc1NC(=O)CSc1nc2ccccc2n2cnnc12`, the Inhibition is 4.56%.
The same measure for `O=C(Cn1nc2n(Cc3ccccc3)c(=O)c3ccccc3n2c1=O)Nc1ccc2c(c1)OCO2`: 1.74%; for `CCCc1nnc2c(=O)n(CC(=O)Nc3ccc(NC(C)=O)cc3)c3ccccc3n12`: -0.84%; for `CCOc1ccc(NC(=O)Cn2nc3c(Sc4ccccc4)nccn3c2=O)cc1`: -2.95%.
